Assay outcomes: PubChem, National Center for Advancing Translational Sciences (NCATS)
RORgamma inh = blocks mouse ROR gamma transcriptional activity | P51450 | Drosophila S2 Gal4-RORgamma UAS-luciferase reporter, 20 h | Potency, µM (top dose mostly 53.6 µM), for inactives: top-dose activity change, negative = inhibition, usual class: inhibitors | 5.4% of 310,000 active | AID 2551; further: nearly all actives have a fitted effect of over 60% in size
Target sequence (P51450 whole entry, looked up, the tested form may be a part): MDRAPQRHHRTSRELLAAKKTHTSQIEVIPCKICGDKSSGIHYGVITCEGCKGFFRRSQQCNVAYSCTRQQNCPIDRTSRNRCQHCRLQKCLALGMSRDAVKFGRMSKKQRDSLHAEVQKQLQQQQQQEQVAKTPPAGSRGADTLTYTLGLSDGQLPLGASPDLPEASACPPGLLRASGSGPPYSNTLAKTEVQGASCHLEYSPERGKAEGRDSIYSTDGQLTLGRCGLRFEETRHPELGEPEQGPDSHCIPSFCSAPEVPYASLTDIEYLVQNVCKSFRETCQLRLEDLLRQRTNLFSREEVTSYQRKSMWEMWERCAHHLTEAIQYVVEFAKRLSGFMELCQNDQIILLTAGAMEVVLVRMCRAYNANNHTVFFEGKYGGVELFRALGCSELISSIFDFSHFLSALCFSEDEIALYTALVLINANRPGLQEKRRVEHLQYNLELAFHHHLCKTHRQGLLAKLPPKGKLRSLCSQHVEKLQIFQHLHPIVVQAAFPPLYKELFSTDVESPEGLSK
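Drosophila Schneider cells stably carrying a metallothionein-driven Gal4 DBD–ROR gamma fusion and a UAS-Photinus luciferase reporter were exposed to compound for 1 hr, then induced with copper sulfate (700 uM final) for 20 hr at ambient temperature before luminescence reading.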
Sfp PPTase inh = inhibitors of Bacillus subtilis Sfp phosphopantetheinyl transferase | Biochemical Sfp PPTase activity, qHTS | Potency, µM, for the others: largest response in the series, negative = inhibition, actives largely listed as inhibitors | 3.5% of 310,000 active | AID 1490;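 further: the enzyme is Sfp with the accession as filed and its product quenches rhodamine fluorescence; 0% = enzyme reaction without inhibitor and -100% = no enzyme wells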
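After 15 min at room temperature with compound, 15 nM Sfp received 5 uM rhodamine-CoA plus 12.5 uM BHQ-2-ybbR (50 mM Hepes pH 7.6, 10 mM MgCl2). Rate came from the fluorescence difference over 30 min, ex 525/em 598 nm.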
VP16 counter = Gal4-VP16 reporter inhibition counter-screen; Drosophila S2 Gal4-VP16 UAS-luciferase, luminescence, 20 h; Potency, µM (top dose mostly 53.6 µM), for the others: at the highest dose activity, negative = inhibition, actives largely listed as inhibitors; 3.5% of 310,000 active;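 further: Gal4-VP16 expression switched on by copper sulfate through the metallothionein promoter; nearly all actives have a fitted effect of over 50% in size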
PLK1 PBD block = inhibitors of human PLK1 polo-box domain binding; AID 720504; Plk1 PBD binding of FITC phosphopeptide, fluorescence polarization; 2.8% of 360,000 active; P53350; Potency, µM, for inactives: max response, negative = inhibition, most hits filed as inhibitors; further: series mostly up to about 57 µM; nearly all actives have a fitted effect of over 65% in size
ALDH1A1 inh = inhibitors of human aldehyde dehydrogenase 1A1 | 7.3% of 220,000 active | Purified ALDH1A1, NADH fluorescence, propionaldehyde substrate | Potency, µM (doses to about 75.3 µM), for the others: at the top dose activity, negative = inhibition, usual class: inhibitors | P00352; active means well fitted inhibition curve with a large enough effect, not every such curve was filed as active; inconclusive means small, poorly fitted or top-dose-only effect, or another doubt; inactive means no such curve, though single readings can be large or run the other way;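 further: plate controls were no enzyme wells and a reference inhibitor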
* marks the source's active call; other numbers are inactive results; [ ] = dose if it differs, or a comment. Sampled rows, rich in hits. Any-hit rate of the full collection: about 12%. Unless noted, the call rests on the fitted dose curve; in most records, active means well fitted curve in the direction sought with a large enough effect; inconclusive means small, poorly fitted or top-dose-only effect, or another doubt; inactive means no such curve, though single readings can be large; an effect the other way counts as inactive or inconclusive. Unless noted, on the % scale 0 is the no-effect control and ±100 the full control effect; potency means the concentration at half of the fitted maximal effect.

Screening Cc1ccccc1-c1nc(CS(=O)CC(=O)NC2CCCCC2)c(C)o1 (stereo not drawn) returned RORgamma inh 9.1%, Sfp PPTase inh 2.3%, VP16 counter 14.4% and PLK1 PBD block -15.9%.
N#Cc1ccc(-c2csc(NC3=NCCCCC3)n2)cc1 was read as RORgamma inh inconclusive, Sfp PPTase inh -11.0%, VP16 counter inconclusive, PLK1 PBD block -16.9% and ALDH1A1 inh -12.3%.
For O=C(NCCCn1ccnc1)c1ccc(N2CCCCC2)c([N+](=O)[O-])c1 the results were RORgamma inh 8.3%, Sfp PPTase inh 5.0%, VP16 counter 3.6%, PLK1 PBD block -2.8% and ALDH1A1 inh 7.94µM*.
For Cc1noc(C)c1CSc1nc2ccccc2c(=O)n1-c1ccc(F)cc1F the results were RORgamma inh -5.5%, Sfp PPTase inh 11.0%, VP16 counter -2.7%, PLK1 PBD block -7.2% and ALDH1A1 inh 8.91µM*.
CSCC[C@H](NC(=O)[C@@H]1CCCN1C(=O)CNC(=O)[C@H](CCCCN)NC(=O)[C@H](Cc1cnc[nH]1)NC(=O)[C@H](CO)NC(=O)[C@H](CC(C)C)NC(=O)[C@H](CCCN=C(N)N)NC(=O)[C@@H]1CCCN1C(=O)[C@H](CCCN=C(N)N)NC(=O)[C@@H]1CCC(=O)N1)C(=O)N1CCC[C@H]1C(=O)N[C@@H](Cc1ccccc1)C(=O)O was read as RORgamma inh -3.6%, Sfp PPTase inh 6.3% and VP16 counter -10.5%.
Screening COc1cccc(NC(=O)C/C(C)=N/NC(=O)c2ccccc2Cl)c1 returned RORgamma inh inconclusive, Sfp PPTase inh -3.8%, VP16 counter 4.5% and PLK1 PBD block -16.0%.
`Cc1ccc2nc(C(F)OC(F)(F)F)[nH]c2c1` (stereo not drawn) gave RORgamma inh -95.3%, Sfp PPTase inh 6.8%, VP16 counter inconclusive, PLK1 PBD block 0.3% and ALDH1A1 inh 0.708µM*.
`CCC(CC)=NNc1cccc([N+](=O)[O-])c1` gave RORgamma inh 16.4%, Sfp PPTase inh 4.5%, VP16 counter 5.6%, PLK1 PBD block -1.9% and ALDH1A1 inh 28.2µM*.
Cc1cc(/C=c2/sc3nc4ccccc4n3c2=O)c(C)n1-c1ccccn1 was read as RORgamma inh 0.1µM*, Sfp PPTase inh -23.2%, VP16 counter 0.251µM*, PLK1 PBD block -8.4% and ALDH1A1 inh 12.6µM*.
Screening CC/C(C)=N/O returned RORgamma inh 11.4%, VP16 counter -4.8% and ALDH1A1 inh 15.2%.
`Cc1ccc(N2C(=O)CC(Sc3cccs3)C2=O)cc1` (stereo not drawn) gave RORgamma inh 11.2µM*, Sfp PPTase inh -8.5%, VP16 counter 7.94µM*, PLK1 PBD block 0.0% and ALDH1A1 inh 2.24µM*.
`O=C(NNc1nc2ccccc2s1)C1CC1` gave RORgamma inh -26.4%, Sfp PPTase inh 44.7µM*, VP16 counter -8.7%, PLK1 PBD block -5.5% and ALDH1A1 inh 0.6%.
Screening COc1cccc(N2C(=O)CC(N3CCC(C(N)=O)(N4CCCCC4)CC3)C2=O)c1 (stereo not drawn) returned RORgamma inh 23.2%, Sfp PPTase inh -6.1%, VP16 counter -2.8%, PLK1 PBD block -0.5% and ALDH1A1 inh 10µM*.
For CC(C)C1CC(C(F)(F)F)n2nc(C(=O)O)cc2N1 (stereo not drawn) the results were RORgamma inh 8.1%, Sfp PPTase inh 11.3%, VP16 counter 4.5%, PLK1 PBD block -16.2% and ALDH1A1 inh 10.6%.
Screening C=C1CCC[C@]2(C)C[C@H]3OC(=O)C(CNCCN(CC)CC)[C@H]3CC12 (stereo partly drawn) returned RORgamma inh 1.3%, Sfp PPTase inh 56.2µM*, VP16 counter 2.8% and PLK1 PBD block 6.6%.
Screening CCn1cc(/C=C(\NC(=O)c2ccccc2F)C(=O)N2CCN(C)CC2)c2ccccc21 returned PLK1 PBD block -1.0%.
O=C(NCCc1cccc(F)c1)/C(=C/c1cccnc1)NC(=O)c1ccccc1 was read as RORgamma inh -11.3%, Sfp PPTase inh 1.5%, VP16 counter 5.2%, PLK1 PBD block -3.0% and ALDH1A1 inh 5.0%.
For CCc1ccc(C(=O)COC(=O)CNC(=O)Cc2ccccc2)cc1 the results were RORgamma inh 31.7%, Sfp PPTase inh 12.7%, VP16 counter -4.4% and PLK1 PBD block 10.6%.
`Fc1ccc(NC(=S)NNc2ncc(C(F)(F)F)cc2Cl)c(F)c1` gave RORgamma inh 5.01µM*, Sfp PPTase inh 1.0%, VP16 counter inconclusive, PLK1 PBD block -7.4% and ALDH1A1 inh 4.47µM*.
Screening O=C(NC(=S)Nc1ccc(S(=O)(=O)N2CCCCC2)cc1)c1cccs1 returned RORgamma inh 4.47µM*, Sfp PPTase inh inconclusive, VP16 counter inconclusive, PLK1 PBD block -9.2% and ALDH1A1 inh inconclusive.
`CCn1c2ccccc2c2cc(CN3CCN(Cc4cc(OC)ccc4O)CC3)ccc21` gave RORgamma inh -18.6%, Sfp PPTase inh 50.1µM*, VP16 counter -18.5%, PLK1 PBD block -7.4% and ALDH1A1 inh 35.5µM*.
For Cc1ccc(-n2c(CCc3ccccc3)n[nH]c2=S)cc1C the results were RORgamma inh -15.3%[1.91 µM], Sfp PPTase inh 13.5%, VP16 counter inconclusive and PLK1 PBD block -19.3%.
For CC(C)c1ccc(NC(=O)C2Cc3c(-c4ccc(Cl)cc4)ccnc3O2)cc1 (stereo not drawn) the results were PLK1 PBD block -10.1%.
Cc1cc[n+](C(C)C(=O)c2ccc(-c3ccccc3)cc2)cc1 (stereo not drawn) was read as RORgamma inh inconclusive, Sfp PPTase inh -1.5%, VP16 counter 10µM*, PLK1 PBD block -3.2% and ALDH1A1 inh inconclusive.
`CCOC(=O)CN1NC2(CCCCCC2)NC1=S` gave RORgamma inh 7.08µM*, Sfp PPTase inh 50.1µM*, VP16 counter -17.3% and PLK1 PBD block 1.0%.
For CCOC(=O)CSc1nnc(NC(=O)CN2CCCCC2)s1 the results were RORgamma inh 12.5%, Sfp PPTase inh -12.7%, VP16 counter 1.3% and PLK1 PBD block 26.7µM*.
`CN1C(=O)c2ccc(NC(=S)NC(=O)C(C)(C)C)cc2C1=O` gave RORgamma inh inconclusive, Sfp PPTase inh 35.5µM*, VP16 counter inconclusive, PLK1 PBD block -11.9% and ALDH1A1 inh inconclusive.
Screening CCCCCCCCCCCCC/C=C/[C@@H](O)[C@H](CO)NC(C)=O returned Sfp PPTase inh 24.6% and ALDH1A1 inh 2.4%.
CCOC(=O)C1=C(C)Nc2nc(SCC)nn2C1c1ccc(OC)cc1 (stereo not drawn) was read as RORgamma inh -11.7%, Sfp PPTase inh -4.0%, VP16 counter -8.4%, PLK1 PBD block -4.5% and ALDH1A1 inh inconclusive.
For O=C(O)c1ccccc1C(=O)Nc1ccc(Br)c2cccnc12 the results were RORgamma inh 6.9%, Sfp PPTase inh 39.8µM*, VP16 counter -18.7%, PLK1 PBD block -6.1% and ALDH1A1 inh -3.4%.
`COc1ncc2nc(-c3cn(C)c4ccccc34)c(=O)n(CCc3ccccc3)c2n1` gave RORgamma inh -1.2%, Sfp PPTase inh -0.1%, VP16 counter 1.8% and ALDH1A1 inh 15.1%.
COC(=O)[C@@]1(Cc2ccc(F)cc2)[C@H]2c3cc(C(=O)N(C)C)n(Cc4cc(F)c(F)c(F)c4)c3C[C@H]2CN1C(=O)c1ccccc1 was read as RORgamma inh -2.3%, Sfp PPTase inh 2.1%, VP16 counter -4.8% and ALDH1A1 inh 12.1%.
O=C(CCC(=O)c1cccs1)c1cccs1 was read as RORgamma inh inconclusive, Sfp PPTase inh 21.1%, VP16 counter -29.7%, PLK1 PBD block 1.6% and ALDH1A1 inh 28.2µM*.
